A selection: hits, their analogues and other compounds. The true share with any hit is near 19%.
HT1080NT lethal = kills 2HG-producing HT-1080-NT fibrosarcoma cells. AID 686970. 360,000 compounds, 1.6% hits. HT-1080-NT fibrosarcoma viability, CellTiter-Glo ATP luminescence, 48 h. Potency, µM (series often up to 46.1 µM), without a hit: top-dose activity, negative = less viability, actives largely listed as cytotoxic;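 further: NT is the 2HG producing partner of a matched IDH1 knockdown line; 0% = DMSO-treated cells and -100% = media-only wells without cells; nearly all actives have a fitted effect of over 55% in size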
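A 48-hour cytotoxicity screen used HT-1080-NT cells plated 2 hours before compound delivery. ATP-based CellTiter-Glo luminescence measured viability, normalized to DMSO and no-cell controls.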
KB-V1 cytotox = KB-V1 MDR subline cytotoxicity. Potency, µM (top dose mostly 46.1 µM), most hits filed as cytotoxic. KB-V1 MDR cells viability, CellTiter-Glo, 72 h. AID 1347076. 400,000 compounds, 3.4% hits; further: nearly all actives have a fitted effect of over 60% in size
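Drug-selected KB-V1 cells, grown in DMEM lacking phenol red with 10% FBS, receive compound titrations; after three days at 37 degrees C, surviving cell ATP is quantified by CellTiter-Glo luminescence and responses normalized and curve-fitted.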
TDP1 cell noCPT = qHTS for Inhibitors of human tyrosyl-DNA phosphodiesterase 1 (TDP1): qHTS in cells in absence of CPT. DT40 Tdp1-/- hTDP1 cells, no CPT, ATP luminescence, 48 h. Potency, µM (highest dose often 46.2 µM), without a hit: at the top dose activity change, negative = growth inhibition, usual class: inhibitors. 420,000 compounds, 15% hits. AID 686978, 2013; further: nearly all actives have a fitted effect of over 55% in size
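A cellular qHTS used chicken DT40 cells lacking endogenous Tdp1 but carrying stably transfected human TDP1. Compounds were applied without camptothecin, and cell growth kinetics were judged by ATP-dependent luminescence after ≥48 hr.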
DT40 TDP1 CPT = DT40-hTDP1 cell growth loss with CPT; 420,000 compounds, 12% hits; Potency, µM (titrated, usually from 46.2 µM), for inactives: top-dose activity change, negative = growth inhibition, hits mostly inhibitors; chicken DT40 Tdp1-/-;hTDP1 cells + 20 nM CPT, ATP luminescence, 48 h; AID 686979; further: nearly all actives have a fitted effect of over 55% in size
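Chicken DT40 Tdp1-/- cells complemented with human TDP1, 400 cells/well, exposed to compounds plus 20 nM camptothecin for at least 48 h at 37 C; viability read as ATP content by CellTiter-Glo luminescence.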
KB-3-1 cytotox = KB-3-1 parental cell cytotoxicity; KB-3-1 viability, CellTiter-Glo ATP luminescence, 72 h; 400,000 compounds, 1.4% hits; Potency, µM (series often up to 46.1 µM), actives largely listed as cytotoxic; further: nearly all actives have a fitted effect of over 60% in size
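Multi-concentration cytotoxicity screen in KB-3-1 cells grown in DMEM lacking phenol red with 10% FBS. After 72 h at 37 °C with compound, ATP-dependent luminescence was recorded.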
HT1080 IDH1KD tx = toxicity to HT-1080 IDH1 knockdown cells (counter line) | AID 686971 | Potency, µM (series often up to 46.1 µM), without a hit: top-dose activity, negative = toxicity, actives largely listed as cytotoxic | HT-1080 IDH1 knockdown viability, ATP luminescence, 48 h | 360,000 compounds, 2% hits;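 further: 0% = DMSO wells and -100% = cell-free medium wells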
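In this qHTS, HT-1080 cells depleted of IDH1 are exposed for 48 h at 37 °C to compound titrations. Toxicity is scored from CellTiter-Glo luminescence, with DMSO as full viability and medium alone as none.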
The depositor's hits bear a star; i = inactive; ? = inconclusive; / = not tested or not shown. The call rests on the fitted dose curve; in most records, active means well fitted curve in the direction sought with a large enough effect; inconclusive means small, poorly fitted or top-dose-only effect, or another doubt; inactive means no such curve, though single readings can be large; an effect the other way counts as inactive or inconclusive. Unless noted, on the % scale 0 is the no-effect control and ±100 the full control effect; potency means the concentration at half of the fitted maximal effect.

SMILES | HT1080NT lethal | KB-V1 cytotox | TDP1 cell noCPT | DT40 TDP1 CPT | KB-3-1 cytotox | HT1080 IDH1KD tx
CCc1ccc(S(=O)(=O)c2nnn3c2nc(N2CCOCC2)c2ccccc23)cc1 | 3.0% | i | 12.7% | ? | i | 6.1%
Cc1cccc(C)c1OCc1cc(C(=O)NCc2cn(C)nc2C)no1 | 4.0% | / | ? | 18.4µM* | / | 3.1%
CCCCCCCCCC(=O)N/N=C(\C)c1cccnc1 | -1.2% | i | ? | ? | i | -14.2%
Cc1ccc(-n2c(=O)c3c(cnn3C)n(Cc3ccc(Cl)cc3)c2=O)cc1 | / | / | ? | -10.4% | / | /
O=C1CCCS(=O)(=O)c2ccccc21 | 11.2% | ? | 2.4% | 20.6% | i | 12.4%
COCCCNC(=O)C[C@H]1C[C@H](C(=O)N2CCOCC2)[C@@]2(CCC3CCCC3)c3[nH]c4cc(-c5ccco5)ccc4c3CCN2C1=O | -18.6% | i | ? | ? | i | -6.0%
CCc1nc2ccc(C(=O)NCCCN3CCCC3=O)cn2c1N(C)C(=O)Nc1ccccc1OC | 25.3% | i | 16.5% | -2.4% | i | 8.5%
Cc1ccc(S(=O)(=O)/N=C2/NC(=O)/C(=C/c3cccnc3)S2)cc1 | ? | i | 29.1µM* | ? | ? | ?
O=S1(=O)CCN(CCc2ccccc2)CC1 | 7.5% | i | 7.4% | 2.1% | i | 8.9%
CCCCc1c(-c2cccc(Cl)c2)ncn1CCc1ccccc1OC | ? | 10.3µM* | 8.2µM* | 8.2µM* | ? | ?
CCOc1ccccc1CNc1nc2nc(C)cc(C)n2n1 | / | i | -23.8% | ? | i | /
CC1CCn2c(nc3cc(C(=O)NCc4ccc(OC(C)C)cc4)ccc32)C1 (centres undefined) | / | / | 23.1µM* | ? | / | /
N[C@@H](CCC(=O)N[C@@H](CS)C(=O)NCC(=O)O)C(=O)O | / | / | -14.8% | ? | / | /
Cc1cc(=O)oc2cc(OCC(=O)Nc3ccccc3C(=O)O)ccc12 | -29.5% | i | -15.0% | 11.2% | i | -9.5%
O=C(NCCc1nnc2n1CCN(Cc1ccc(F)cc1)CC2)c1ccco1 | / | / | -1.5% | 0.2% | / | /
COc1cccc(NC(=O)COC(=O)Cn2c(C)csc2=O)c1 | 1.9% | ? | 26.0% | -5.4% | i | 3.9%
COc1cccc(/C=N/NC(=O)C(=O)Nc2ccccc2OC(F)(F)C(F)F)c1O | ? | ? | 3.26µM* | 3.26µM* | 9.2µM* | ?
CCOc1ccc(NC(=O)Nc2cc(OCC(F)(F)F)cc(OCC(F)(F)F)c2)cc1 | -1.7% | i | 2.91µM* | 2.91µM* | ? | ?
CC(C)C[C@H](NC(=O)OCC1c2ccccc2-c2ccccc21)C(=O)O | 10.7% | i | -12.8% | -3.0% | i | 6.9%
CCn1nc(C)c(CN2CCCCC2C(=O)Nc2ccc(Oc3cccnc3)cc2)c1C (centres undefined) | -0.2% | ? | 16.4µM* | 9.2µM* | i | 6.5%
Cc1nc(Nc2ccccc2)sc1C(=O)c1ccc(F)cc1 | -22.4% | i | ? | ? | i | -29.4%
C[C@H]1CN([C@@H](C)CO)S(=O)(=O)c2ccc(Br)cc2O[C@@H]1CN(C)C(=O)Cc1cccnc1 | 24.8% | i | 4.7% | 16.1% | i | 16.5%
CC(=O)c1cccc(NC(=O)C2Cc3c(-c4cccc(F)c4)ccnc3O2)c1 (centres undefined) | ? | i | ? | 18.4µM* | i | ?
O=C(NCc1ccc(Cl)c(Cl)c1)c1cc(C2CCCCN2C(=O)OCCF)on1 (centres undefined) | ? | i | 23.1µM* | 23.1µM* | i | ?

High-throughput results (PubChem BioAssay)
